The values that follow come from PubChem BioAssay AID2685 (National Center for Advancing Translational Sciences (NCATS), 2010).

Out of some 320,000 compounds screened, about 2,100 (0.66%) were called active. Inconclusive results (about 53%) are left out. The sample holds actives, similar compounds and a random draw of the others, so the mix is not that of the screen. Calls follow the shape of the dose curve; as a rule, active = well fitted inhibition curve with a large enough effect in the signal ratio, with a control signal flat (not every such curve was filed as active); inconclusive = small, poorly fitted or top-dose-only effect, or effect the other way, or a change in a side signal; inactive = flat fitted curve, though single readings scatter; the % refers to the signal ratio.
Potency is read from the fitted curve at half-maximal effect.

The assay in a line: qHTS Assay for Lipid Storage Modulators in Drosophila S3 Cells.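 As to cell number change: cells counted by Cell Tracker Red CMTPX staining in the red channel.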 As to lipid storage change, negative = inhibition: % is scaled to controls: 0 for no effect and ±100 for the full control effect. The settings on record: BODIPY lipid droplet fluorescence, 18-24 h, cells fed with added oleic acid; cell number change: measured here: cell count max response; series mostly up to 46.1 µM; lipid storage change, negative = inhibition: at the top concentration. The gist of the method: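 Drosophila S3 cells loaded with oleic acid (400 uM, as added) and compounds at several concentrations; lipid droplets imaged by 488-nm laser-scanning cytometry, 500–530 nm intensity and object ratio to cell channel. Percent activity normalized to 20 uM Triacsin C.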
(In qHTS, concentration-response curves come from the screen itself.)
`CNS(=O)(=O)c1cccc2cccnc12`: the cell number change turned out to be 10% and the lipid storage change, negative = inhibition was 11.3% [at 9.22 µM] (inactive).
For `Cc1ccc(S(=O)(=O)Nc2cccc(-c3ccc4nnc(C)n4n3)c2)s1`, in that order: 7.02% and -1.01% (inactive).
For `COc1ccccc1OCC(=O)Nc1ccc(Cl)cc1`, in that order: -13.6% and -1.36% (inactive).
For `Cc1c(C(=O)N(C)Cc2ccccc2)oc2ccc(S(=O)(=O)N3CCCC3)cc12`, in that order: -25.2% and 20.7% (inactive).
Regarding `CC1CN(C(=O)CN2C(=O)c3ccccc3C2=O)CC(C)O1` (stereo not drawn), the Potency was 23.1 µM (active) and the cell number change was -24.9%.
As for `CC(C)OC(=O)/C(C#N)=C\c1cccnc1`, the molecule was classed as inactive and the cell number change came out at 5.73%.
The corresponding values for `CSCC[C@H](NC(=O)Nc1cccc(Br)c1)C(=O)O` are “inactive” and 8.72%.
Regarding `Cc1ccc(N=Cc2c(O)n(C)c(=O)n(C)c2=O)nc1`, the molecule was classed as inactive and the cell number change was 3.34%.
The corresponding values for `COc1ccccc1CN(C)C(=O)CN1C(=O)c2ccccc2C1=O` are “inactive” and 14.5%.
Turning to `COc1cccc(-c2cc(C(=O)Nc3ccc4c(c3)OCCO4)c3ccccc3n2)c1`, the “lipid storage change, negative = inhibition” value is 26.5% (inactive).
Consider `COc1ccc(/C=C2\SC(=S)N(CCC(=O)N3CCCCC3CCO)C2=O)cc1` (stereo not drawn), for which the Potency is 20.6 µM (active) and the cell number change was determined as -3.06%.
The corresponding values for `CCCCCOc1ccc(/C=C/C(=O)NCCc2nc3ccccc3[nH]2)cc1OC` are 13 µM (active) and -28.6%.
`COc1ccc(Nc2ccc([N+](=O)[O-])cn2)cc1`: the “lipid storage change, negative = inhibition” value is 19.4% (inactive) and the cell number change is 13.2%.
Regarding `Cc1nc2c(sc3nc(N4CCOCC4)c4c(c32)CC(C)(C)OC4)c(-c2ccc(Cl)cc2)c1C(=O)O`, the Potency is 16.4 µM (active) and the cell number change is -7.08%.
For `CN(C)C(=O)Cn1cc(S(=O)(=O)Cc2ccccc2)c2ccccc21`, in that order: 0.651 µM (active) and -2.09%.
Consider `Cn1c(SCC(=O)N2CCN(c3ccccc3)CC2)nnc1-c1ccccc1`, for which the result was inactive and the cell number change was 1.56%.
Regarding `COc1ccccc1-c1cc(C(=O)N2CCc3ccccc3C2)c2ccccc2n1`, the “lipid storage change, negative = inhibition” value was 12.1% (inactive) and the cell number change was -2.91%.
The corresponding values for `Cc1cc(C)c2nc(N(CCCN(C)C)C(=O)C3=COCCO3)sc2c1` are -22.2% (inactive) and -20%.
Consider `CC(=O)Nc1ccc(NC(=S)NC(=O)/C=C/c2ccco2)cc1`, for which the Potency is 4.61 µM (active) and the cell number change came out at -27.7%.
With `COc1ccc(CN(CC(=O)NC2CCCC2)C(=O)CCC(=O)Nc2nc(C)cs2)cc1`, the Potency was 4.61 µM (active) and the cell number change is 2.99%.
As to `Cc1ccc(C(NC(=O)N2CC(C)OC(C)C2)C(Cl)Cl)cc1F` (stereo not drawn), the “lipid storage change, negative = inhibition” value was -10.8% (inactive) and the cell number change came out at -1.54%.
The corresponding values for `CC1CCCCC1NC(=O)c1ccc(S(=O)(=O)NCC2CCCO2)cc1` (stereo not drawn) are -16% (inactive) and 3.19%.
Consider `CSCCC(=O)NC1CC(C)(C)Cc2c1cnn2-c1ccccc1C` (stereo not drawn), for which the “lipid storage change, negative = inhibition” value is 11.4% (inactive) and the cell number change is 13.5%.
For `COc1ccc(/C=C2/SC(=S)N(CCC(=O)O)C2=O)cc1`, in that order: -19.3% (inactive) and -16.6%.
For `O=C(Cc1cccs1)N(CC1CCCO1)C1(C(=O)NC2CCCC2)CCCCC1` (stereo not drawn), in that order: -0.959% (inactive) and -0.501%.
`Cc1ccc(-c2nnn(CC(=O)O)n2)cc1`: the result was inactive.
As for `COc1cccc(/C=N/NC(N)=S)c1OCc1cccc(Cl)c1`, the Potency was 8.2 µM (active) and the cell number change was 0.0836%.
For `COc1ccccc1CN(C)C(=O)C(c1ccccc1)c1ccccc1`, in that order: 20.6 µM (active) and 14.8%.
Consider `N#C/C(=C\c1c(N2CCC(C(N)=O)CC2)nc2ccccn2c1=O)C(=O)NC1CCCCC1`, for which the Potency was 0.164 µM (active) and the cell number change is -18.3%.
Take `COc1ccc(CCNC(=O)c2ccco2)cc1OC`: the outcome was inactive and the cell number change is 10.7%.
With `O=C(COC(=O)COc1ccccc1)NC1CCCC1`, the “lipid storage change, negative = inhibition” value is 10.1% (inactive) and the cell number change came out at -5.97%.
For `COc1ccc(-c2nc(C(=O)NCC3CCCO3)cc3c2[nH]c2ccccc23)cc1` (stereo not drawn), in that order: -81.9% (inactive) and -11.3%.
For `CCCCC(CCC(=O)O)(C(=O)OCC)c1csc(Nc2ccccc2)n1` (stereo not drawn), in that order: 9.89% (inactive) and 0.537%.
With `COc1ccc(NC(=O)Nc2nnc(-c3cccs3)s2)cc1`, the “lipid storage change, negative = inhibition” value is 10.9% (inactive) and the cell number change was -11.4%.
For `O=C(Nc1cc(=O)[nH]c2ncnn12)c1ccccc1`, in that order: 5.81% (inactive) and -8.14%.
With `O=[N+]([O-])c1ccc(/C=N/Nc2nc(N3CCCCC3)nc(N3CCCCC3)n2)cc1`, the “lipid storage change, negative = inhibition” value was 11.3% (inactive) and the cell number change is -0.784%.
`COC(=O)c1cc2c(=O)c3ccccc3oc2nc1C`: the “lipid storage change, negative = inhibition” value is -1.05% (inactive) and the cell number change is 21.3%.
On to `COc1ccc(C(C)=O)cc1CN1C(=O)NC2(CCCCCCC2)C1=O`, for which the “lipid storage change, negative = inhibition” value was 2.83% (inactive) and the cell number change is 6.34%.
For `COc1ccccc1CN1CC(C(=O)NCc2cc(C(C)C)no2)CCC1=O` (stereo not drawn), in that order: -15.9% (inactive) and 1.05%.
For `O=C(/C=C/c1ccc(F)cc1)N1CCN(c2ncccn2)CC1`, in that order: -0.413% (inactive) and 20.7%.
For `CNCc1ccccc1OCC(=O)Nc1ccccc1`, in that order: -4.97% (inactive) and -38.8%.
For the molecule `COc1cnc(-c2ccccc2)nc1Sc1ccccc1`, the “lipid storage change, negative = inhibition” value was 9.35% (inactive) and the cell number change is 14.5%.
Consider `O=C(Cc1ccc(Cl)cc1)NNS(=O)(=O)c1ccc([N+](=O)[O-])cc1`, for which the “lipid storage change, negative = inhibition” value was -7.64% (inactive) and the cell number change was 7.62%.
In the case of `O=C(Cc1csc(NC(=O)Nc2ccc(Cl)cc2)n1)NC1CCCC1`, the outcome was “inactive [at 0.0737 µM]”.
As to `CCOC(=O)Cc1csc(SCC(=O)Nc2ccc(C)cc2F)n1`, the molecule was called inactive and the cell number change amounted to -11%.
Turning to `CC1CC1C(=O)Nc1nc(-c2ccccn2)cs1` (stereo not drawn), the molecule was classed as inactive.
